According to PubChem BioAssay (NCI):
The panel holds about 83,000 compounds, 20% with a hit somewhere; the sample as a whole holds those more often.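 Each cell line was grown in a 96-well plate and treated with one concentration of compound for 48 hours. Values below 10 were considered active.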 The source made the active and inactive calls.

Tests used:
Assay in all cases: NCI-60 one-dose screen, 48 h (100 = growth as untreated, 0 = no growth, -100 = all killed)
Conditions in all cases: 10 µM unless noted
NCI-H23 lung = test system: NCI-H23 lung
NCI-H226 lung = test system: NCI-H226 lung
NCI-H322M lung = test system: NCI-H322M lung
HOP-62 NSCLC = test system: HOP-62 NSCLC
NCI-H460 lung = test system: NCI-H460 lung
NCI-H522 lung = test system: NCI-H522 lung
A549/ATCC NSCLC = test system: A549/ATCC NSCLC
786-0 renal = test system: 786-0 renal
COLO 205 colon = test system: COLO 205 colon
DU-145 prostate = test system: DU-145 prostate
K-562 leukemia = test system: K-562 leukemia
MALME-3M melanoma = test system: MALME-3M melanoma
MDA-MB-231 breast = test system: MDA-MB-231 breast
RXF 393 renal = test system: RXF 393 renal
SF-268 CNS = test system: SF-268 CNS
SF-295 CNS = test system: SF-295 CNS
SF-539 CNS = test system: SF-539 CNS
UACC-257 melanoma = test system: UACC-257 melanoma
M14 melanoma = test system: M14 melanoma
HCT-15 colon = test system: HCT-15 colon

Measured: growth

CCOC(=O)c1c2c(c(C)n1Cc1ccccc1)-c1nc(N)ncc1CC2
inactive: NCI-H23 lung 93.9% | NCI-H226 lung 83.7% | NCI-H322M lung 94.7% | HOP-62 NSCLC 82.4% | NCI-H460 lung 102% | NCI-H522 lung 96.7% | A549/ATCC NSCLC 104% | 786-0 renal 92% | COLO 205 colon 131% | DU-145 prostate 120% | K-562 leukemia 94.2% | MALME-3M melanoma 168% | MDA-MB-231 breast 79.3% | RXF 393 renal 120% | SF-268 CNS 104% | SF-295 CNS 229% | SF-539 CNS 103% | UACC-257 melanoma 144% | M14 melanoma 111% | HCT-15 colon 99.4%

O=C(CCc1nnc(Cn2ccnc2)o1)c1nc2ccccc2[nH]1
inactive: NCI-H23 lung 102% | NCI-H226 lung 115% | NCI-H322M lung 92.9% | HOP-62 NSCLC 102% | NCI-H460 lung 116% | NCI-H522 lung 98.4% | A549/ATCC NSCLC 103% | 786-0 renal 105% | COLO 205 colon 119% | DU-145 prostate 108% | K-562 leukemia 101% | MALME-3M melanoma 77.8% | MDA-MB-231 breast 89.7% | RXF 393 renal 124% | SF-268 CNS 111% | SF-295 CNS 111% | SF-539 CNS 100% | UACC-257 melanoma 114% | M14 melanoma 105% | HCT-15 colon 100%

N=C(N)/N=C(\CCc1nc2ccccc2[nH]1)c1nc2ccccc2[nH]1
inactive: NCI-H23 lung 91.6% | NCI-H226 lung 93.4% | NCI-H322M lung 118% | HOP-62 NSCLC 97% | NCI-H460 lung 114% | NCI-H522 lung 96% | A549/ATCC NSCLC 102% | 786-0 renal 107% | COLO 205 colon 103% | DU-145 prostate 111% | K-562 leukemia 98.4% | MALME-3M melanoma 96.9% | MDA-MB-231 breast 100% | RXF 393 renal 116% | SF-268 CNS 112% | SF-295 CNS 120% | SF-539 CNS 97.1% | UACC-257 melanoma 109% | M14 melanoma 96.4% | HCT-15 colon 106%

CN(CC(=O)Nc1nc2ccccc2[nH]1)S(=O)(=O)c1ccc(Cl)cc1
inactive: NCI-H23 lung 126% | NCI-H226 lung 81.7% | NCI-H322M lung 98.3% | HOP-62 NSCLC 69.4% | NCI-H460 lung 45.3% | NCI-H522 lung 80.6% | A549/ATCC NSCLC 111% | 786-0 renal 91.9% | COLO 205 colon 95.6% | DU-145 prostate 89.9% | K-562 leukemia 95.7% | MALME-3M melanoma 100% | MDA-MB-231 breast 99.6% | RXF 393 renal 122% | SF-268 CNS 67% | SF-295 CNS 38.4% | SF-539 CNS 88.5% | M14 melanoma 95.7% | HCT-15 colon 90.8%

O=C1C(Cl)=C(N=Nc2c(Cl)c(O)c3ccccc3c2O)C(=O)c2ccccc21
inactive: NCI-H23 lung 68.2% | NCI-H226 lung 90.1% | NCI-H322M lung 45% | HOP-62 NSCLC 52.1% | NCI-H460 lung 55.7% | NCI-H522 lung 72.7% | A549/ATCC NSCLC 51.9% | 786-0 renal 98.4% | COLO 205 colon 86.7% | DU-145 prostate 81.3% | K-562 leukemia 37.1% | MALME-3M melanoma 43.1% | MDA-MB-231 breast 61.2% | RXF 393 renal 88.5% | SF-268 CNS 77.9% | SF-295 CNS 33.2% | SF-539 CNS 96.2% | M14 melanoma 59.5% | HCT-15 colon 61.7%

CCCc1cccc(CCC)c1O
inactive: NCI-H23 lung 100% | NCI-H226 lung 106% | NCI-H322M lung 124% | HOP-62 NSCLC 106% | NCI-H460 lung 106% | NCI-H522 lung 89.9% | A549/ATCC NSCLC 98.2% | 786-0 renal 110% | COLO 205 colon 116% | DU-145 prostate 120% | K-562 leukemia 104% | MALME-3M melanoma 131% | MDA-MB-231 breast 125% | RXF 393 renal 121% | SF-268 CNS 109% | SF-295 CNS 91.4% | SF-539 CNS 118% | UACC-257 melanoma 93.3% | HCT-15 colon 107%

CN(C)c1ccc2[nH]c3c(C(N)=O)cc(=O)c(=O)c=3oc2c1
inactive: NCI-H23 lung 34.9% | NCI-H226 lung 87.7% | NCI-H322M lung 109% | HOP-62 NSCLC 20.7% | NCI-H460 lung 38.4% | NCI-H522 lung 11.2% | A549/ATCC NSCLC 33.8% | 786-0 renal 80.4% | COLO 205 colon 101% | DU-145 prostate 71.9% | MALME-3M melanoma 87.7% | MDA-MB-231 breast 62.6% | RXF 393 renal 52.1% | SF-268 CNS 79.8% | SF-295 CNS 78.9% | UACC-257 melanoma 91% | M14 melanoma 61.5% | HCT-15 colon 24.8%
active: K-562 leukemia 7.27% | SF-539 CNS 7.15%

Cc1cc(Cl)ccc1Nc1nc(C(F)(F)F)ccc1C(=O)NCC(=O)N/N=C/c1c(Cl)cccc1Cl
inactive: NCI-H23 lung 74.6% | NCI-H226 lung 89.5% | NCI-H322M lung 80.9% | HOP-62 NSCLC 102% | NCI-H460 lung 80.7% | NCI-H522 lung 75.8% | A549/ATCC NSCLC 44.9% | 786-0 renal 94.9% | COLO 205 colon 87.3% | DU-145 prostate 49.9% | K-562 leukemia 50.2% | MALME-3M melanoma 92.2% | MDA-MB-231 breast 61.6% | RXF 393 renal 107% | SF-268 CNS 31% | SF-295 CNS 54.2% | SF-539 CNS 79.4% | UACC-257 melanoma 149% | M14 melanoma 75.8% | HCT-15 colon 60.8%
